Measurements reported in the supplement of paper PMC10849652.
Of roughly 7,900 targets only a part is listed; those with a hit were picked by preference. About 0.6% of all pairs of compound and target were hits.

What was measured:
Test in all cases: log2 fold change, soluble protein after heating vs DMSO (PISA); higher = thermal stabilisation; K562 cells, 10 uM, 30 min; active = over 0.2 and 3.5 SD of the protein, either way, in both replicates (recomputed)
bafetinib = compound: Cc1ccc(NC(=O)c2ccc(CN3CC[C@H](N(C)C)C3)c(C(F)(F)F)c2)cc1Nc1nccc(-c2cncnc2)n1 [bafetinib]
Summary of the method: (§1)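 Soluble protein was quantified by TMTpro 16plex LC-MS/MS after channel sums were equalised. It was obtained as the supernatant after 21,000xg for 90 min from pooled aliquots of K562 cells (2×10^6 cells/mL, 10 μM compound, 30 min) heated for 3 min across 48°C-58°C and extracted in PBS with 0.5% NP-40 at 4°C. Thermal stability values are relative to control samples and come from duplicates. They are given as log2 fold changes.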

[1] = compound: Cc1cccc(CC(=O)N2CCc3c2ccc(-c2cn(C)c4ncnc(N)c24)c3F)n1
Summary of the method: as §1

nilotinib = compound: Cc1cn(-c2cc(NC(=O)c3ccc(C)c(Nc4nccc(-c5cccnc5)n4)c3)cc(C(F)(F)F)c2)cn1 [nilotinib]
Summary of the method: as §1

[2] = compound: Cc1nc(Nc2n[nH]c3c2CN(C(=O)N[C@H](CN(C)C)c2ccccc2)C3(C)C)c2sccc2n1
Summary of the method: as §1

dasatinib = compound: Cc1nc(Nc2ncc(C(=O)Nc3c(C)cccc3Cl)s2)cc(N2CCN(CCO)CC2)n1 [dasatinib]
Summary of the method: as §1

[3] = compound: Cc1ncc(-c2ccnc(Nc3ccc(S(C)(=O)=O)cc3)n2)n1C(C)C
Summary of the method: as §1

[4] = compound: Cn1cc(-c2ccc3c(c2)CCN3C(=O)Cc2cccc(C(F)(F)F)c2)c2c(N)ncnc21
Summary of the method: as §1

mubritinib = compound: FC(F)(F)c1ccc(/C=C/c2nc(COc3ccc(CCCCn4ccnn4)cc3)co2)cc1 [mubritinib]
Summary of the method: as §1

[5] = compound: NC(=O)Nc1cc(-c2cccc(F)c2)sc1C(=O)N[C@H]1CCCNC1
Summary of the method: as §1

[6] = compound: NC(=O)c1cnc(N[C@@H]2CCCC[C@@H]2N)nc1Nc1cccc(-n2nccn2)c1
Summary of the method: as §1

[7] = compound: NC1(c2ccc(-c3nc4ccn5c(=O)[nH]nc5c4cc3-c3ccccc3)cc2)CCC1
Summary of the method: as §1

[8] = compound: NCC(=O)Nc1ccc(-n2nc(C(F)(F)F)cc2-c2ccc3c(ccc4ccccc43)c2)cc1
Summary of the method: as §1

entinostat = compound: Nc1ccccc1NC(=O)c1ccc(CNC(=O)OCc2cccnc2)cc1 [entinostat]
Summary of the method: as §1

vorinostat = compound: O=C(CCCCCCC(=O)Nc1ccccc1)NO [vorinostat]
Summary of the method: as §1

silmitasertib = compound: O=C(O)c1ccc2c(c1)nc(Nc1cccc(Cl)c1)c1ccncc12 [silmitasertib]
Summary of the method: as §1

[9] = compound: O=C1NC(=O)C(c2cnc3ccccn23)=C1c1cn2c3c(cc(F)cc13)CN(C(=O)N1CCCCC1)CC2
Summary of the method: as §1

[10] = compound: Cn1cc(-c2ccc3nnc(C(F)(F)c4ccc5ncccc5c4)n3n2)cn1
Summary of the method: as §1

tipifarnib = compound: Cn1cncc1[C@@](N)(c1ccc(Cl)cc1)c1ccc2c(c1)c(-c1cccc(Cl)c1)cc(=O)n2C [tipifarnib]
Summary of the method: as §1

citarinostat = compound: O=C(CCCCCCNC(=O)c1cnc(N(c2ccccc2)c2ccccc2Cl)nc1)NO [citarinostat]
Summary of the method: as §1

[11] = compound: c1cc(OCCN2CCCCC2)cc(-c2n[nH]c3ccc(-c4nnc[nH]4)cc23)c1
Summary of the method: as §1

Measured: log2 fold change

PMVK (UniProt Q15126)
UniProt Q15126, sequence (Q15126 whole entry, looked up): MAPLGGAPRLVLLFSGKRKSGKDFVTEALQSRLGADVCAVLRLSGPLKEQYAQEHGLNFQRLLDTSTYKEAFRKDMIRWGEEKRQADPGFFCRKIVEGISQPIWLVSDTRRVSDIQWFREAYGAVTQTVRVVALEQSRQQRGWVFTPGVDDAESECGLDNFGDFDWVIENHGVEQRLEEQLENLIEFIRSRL
inactive: bafetinib 0.057 | [1] -0.203 | nilotinib -0.214 | [2] -0.064 | dasatinib -0.308 | [3] -0.139 | [4] -0.098 | mubritinib -0.025 | [5] -0.04 | [6] -0.001 | [7] -0.114 | [8] 0.29 | entinostat -0.08 | vorinostat -0.134 | silmitasertib 0.065 | [9] 0.048

PISD (UniProt Q9UG56)
UniProt Q9UG56, sequence (Q9UG56 whole entry, looked up): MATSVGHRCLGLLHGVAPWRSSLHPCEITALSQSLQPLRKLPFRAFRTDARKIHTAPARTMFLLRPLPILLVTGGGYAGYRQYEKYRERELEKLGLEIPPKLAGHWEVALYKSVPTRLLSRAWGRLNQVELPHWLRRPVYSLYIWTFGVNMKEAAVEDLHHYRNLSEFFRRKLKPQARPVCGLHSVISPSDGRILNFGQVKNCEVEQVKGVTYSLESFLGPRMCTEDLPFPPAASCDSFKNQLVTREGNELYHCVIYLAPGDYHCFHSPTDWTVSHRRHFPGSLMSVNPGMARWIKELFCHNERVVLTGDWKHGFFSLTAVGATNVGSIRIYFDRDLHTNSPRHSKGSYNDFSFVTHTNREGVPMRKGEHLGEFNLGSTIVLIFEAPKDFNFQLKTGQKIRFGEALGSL
inactive: bafetinib -0.042 | [1] -0.007 | nilotinib -0.053 | [2] -0.003 | dasatinib -0.029 | [3] 0.105 | [4] -0.068 | [10] -0.02 | tipifarnib -0.005 | mubritinib 0.103 | [5] 0.023 | [6] 0.019 | [7] -0.009 | [8] 0.045 | entinostat -0.047 | vorinostat 0.069 | citarinostat 0.035 | silmitasertib -0.019 | [9] -0.097 | [11] -0.006

PTK2B (UniProt Q14289)
inactive: bafetinib -0.024 | [1] -0.063 | nilotinib 0.14 | [2] 0.104 | dasatinib -0.043 | [3] 0.276 | [4] -0.113 | [10] -0.014 | tipifarnib -0.521 | mubritinib -0.003 | [5] 0.076 | [6] 0.091 | [7] -0.13 | [8] -0.092 | entinostat 0.128 | vorinostat 0.011 | silmitasertib 0.054 | [9] 0.072

PARN (UniProt O95453)
UniProt O95453, sequence (O95453 whole entry, looked up): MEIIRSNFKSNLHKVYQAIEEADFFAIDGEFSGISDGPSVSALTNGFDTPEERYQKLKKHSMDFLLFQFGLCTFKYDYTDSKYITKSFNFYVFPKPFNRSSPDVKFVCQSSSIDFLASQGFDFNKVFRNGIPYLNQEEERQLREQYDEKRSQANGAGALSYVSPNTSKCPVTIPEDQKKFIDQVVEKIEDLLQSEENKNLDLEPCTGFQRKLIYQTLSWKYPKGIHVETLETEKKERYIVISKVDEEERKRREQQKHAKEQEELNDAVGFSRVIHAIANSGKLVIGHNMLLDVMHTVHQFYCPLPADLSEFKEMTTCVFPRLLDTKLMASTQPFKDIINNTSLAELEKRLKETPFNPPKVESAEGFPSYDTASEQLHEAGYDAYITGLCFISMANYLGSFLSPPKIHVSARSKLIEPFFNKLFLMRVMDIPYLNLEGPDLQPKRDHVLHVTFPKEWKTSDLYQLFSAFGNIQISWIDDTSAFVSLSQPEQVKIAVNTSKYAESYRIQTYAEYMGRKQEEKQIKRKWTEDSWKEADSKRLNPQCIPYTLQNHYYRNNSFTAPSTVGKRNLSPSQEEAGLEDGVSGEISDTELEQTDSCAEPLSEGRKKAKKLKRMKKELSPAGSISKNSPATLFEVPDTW
inactive: bafetinib -0.104 | [1] 0.019 | nilotinib -0.018 | [2] -0.073 | dasatinib -0.182 | [3] -0.011 | [4] -0.003 | [10] 0.018 | tipifarnib -0.01 | mubritinib 0.076 | [5] 0.012 | [6] -0.042 | [7] -0.1 | [8] -0.087 | entinostat 0.015 | vorinostat 0.03 | citarinostat 0.056 | silmitasertib 0.028 | [9] -0.069 | [11] -0.082

PBX2 (UniProt P40425)
inactive: bafetinib 0.019 | [1] 0.042 | nilotinib -0.057 | [2] -0.071 | dasatinib -0.202 | [3] -0.034 | [4] 0.013 | [10] -0.091 | tipifarnib -0.116 | mubritinib 0.027 | [5] 0.089 | [6] -0.016 | [7] -0.203 | [8] -0.065 | entinostat 0.058 | vorinostat 0.196 | silmitasertib 0.003 | [9] -0.168

PSMA3 (UniProt H0YJ03)
inactive: dasatinib 0.133 | [4] 0.036 | [10] -0.017 | tipifarnib 0.02 | [6] -0.059 | [8] -0.048 | citarinostat 0.081 | [11] 0.143

POLR2C (UniProt P19387)
active: [3] 0.3
inactive: bafetinib 0.012 | nilotinib -0.042 | [2] 0.073 | dasatinib -0.031 | [4] 0.003 | [10] -0.06 | tipifarnib -0.081 | mubritinib -0.097 | [5] -0.046 | [6] -0.026 | [7] -0.131 | [8] -0.196 | entinostat -0.031 | citarinostat 0.017 | silmitasertib 0.118 | [9] -0.023 | [11] -0.195

POLB (UniProt P06746)
inactive: [1] -0.081 | nilotinib -0.103 | [2] -0.134 | dasatinib -0.04 | [3] 0.009 | [4] 0.143 | [10] -0.133 | tipifarnib 0.043 | [5] -0.103 | entinostat 0.107 | vorinostat -0.106 | citarinostat 0.189 | [9] 0.113 | [11] -0.026

PRKX (UniProt P51817)
UniProt P51817, sequence (P51817 whole entry, looked up): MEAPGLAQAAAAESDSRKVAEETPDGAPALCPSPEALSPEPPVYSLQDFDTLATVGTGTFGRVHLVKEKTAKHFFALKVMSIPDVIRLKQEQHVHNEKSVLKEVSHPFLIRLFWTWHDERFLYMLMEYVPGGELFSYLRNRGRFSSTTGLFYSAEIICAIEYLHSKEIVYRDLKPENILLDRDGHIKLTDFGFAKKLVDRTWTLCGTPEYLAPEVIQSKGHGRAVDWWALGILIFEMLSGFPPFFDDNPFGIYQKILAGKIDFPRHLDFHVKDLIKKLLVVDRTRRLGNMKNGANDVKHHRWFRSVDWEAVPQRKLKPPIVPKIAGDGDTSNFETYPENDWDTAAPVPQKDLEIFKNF
inactive: bafetinib -0.039 | mubritinib 0.108 | [7] -0.243 | silmitasertib 0.153

PSMC3 (UniProt E9PLG2)
inactive: bafetinib 0.147 | dasatinib 0.258 | mubritinib 0.059 | [5] -0.62 | [7] -0.077 | [8] 0.117 | entinostat -0.438 | silmitasertib 0.097 | [9] -0.327

PRKD2 (UniProt M0R346)
inactive: bafetinib -0.147 | [1] -0.136 | [5] -0.279 | entinostat 0.032 | vorinostat 0.021 | [9] -0.15

PTP4A2 (UniProt Q12974)
UniProt Q12974, sequence (Q12974 whole entry, looked up): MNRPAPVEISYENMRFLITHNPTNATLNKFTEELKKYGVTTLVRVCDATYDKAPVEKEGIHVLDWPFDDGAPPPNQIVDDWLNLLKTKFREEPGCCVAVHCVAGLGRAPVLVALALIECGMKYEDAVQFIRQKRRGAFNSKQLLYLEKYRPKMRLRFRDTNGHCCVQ
inactive: bafetinib -0.045 | nilotinib 0.007 | [2] -0.056 | dasatinib 0.089 | [4] 0.094 | [10] -0.013 | tipifarnib 0.048 | mubritinib 0.047 | [5] -0.161 | [6] -0.286 | [7] 0.079 | [8] -0.023 | entinostat 0.011 | citarinostat 0.016 | silmitasertib 0.052 | [9] -0.168 | [11] -0.045
active: [3] -0.43

PDIK1L (UniProt Q8N165)
UniProt Q8N165, sequence (Q8N165 whole entry, looked up): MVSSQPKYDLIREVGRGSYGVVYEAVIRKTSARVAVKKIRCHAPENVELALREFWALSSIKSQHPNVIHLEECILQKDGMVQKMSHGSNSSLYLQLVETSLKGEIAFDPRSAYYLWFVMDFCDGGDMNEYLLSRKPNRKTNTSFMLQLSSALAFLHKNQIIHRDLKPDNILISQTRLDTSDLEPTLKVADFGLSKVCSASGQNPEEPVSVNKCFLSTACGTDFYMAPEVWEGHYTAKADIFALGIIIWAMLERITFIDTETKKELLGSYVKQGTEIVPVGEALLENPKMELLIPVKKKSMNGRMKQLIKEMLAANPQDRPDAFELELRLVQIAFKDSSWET
active: [2] 0.578 | [5] 0.566
inactive: bafetinib 0.166 | nilotinib -0.026 | dasatinib -0.081 | [3] -0.037 | [4] 0.05 | [10] 0.13 | tipifarnib -0.152 | mubritinib 0.034 | [6] -0.025 | [7] -0.075 | [8] -0.225 | entinostat -0.094 | citarinostat 0.016 | silmitasertib 0.035 | [9] 0.019 | [11] -0.162

PSD3 (UniProt Q9NYI0)
inactive: nilotinib -0.117 | [2] 0.029 | [3] 0.014 | [4] -0.002 | [10] 0.071 | tipifarnib -0.062 | mubritinib -0.035 | [7] -0.14 | [8] -0.113 | citarinostat 0.017 | silmitasertib -0.095 | [11] -0.02
active: [6] -0.262

PSMD8 (UniProt K7EK21)
inactive: [4] -0.216

PAN2 (UniProt Q504Q3)
UniProt Q504Q3, sequence (Q504Q3 whole entry, looked up): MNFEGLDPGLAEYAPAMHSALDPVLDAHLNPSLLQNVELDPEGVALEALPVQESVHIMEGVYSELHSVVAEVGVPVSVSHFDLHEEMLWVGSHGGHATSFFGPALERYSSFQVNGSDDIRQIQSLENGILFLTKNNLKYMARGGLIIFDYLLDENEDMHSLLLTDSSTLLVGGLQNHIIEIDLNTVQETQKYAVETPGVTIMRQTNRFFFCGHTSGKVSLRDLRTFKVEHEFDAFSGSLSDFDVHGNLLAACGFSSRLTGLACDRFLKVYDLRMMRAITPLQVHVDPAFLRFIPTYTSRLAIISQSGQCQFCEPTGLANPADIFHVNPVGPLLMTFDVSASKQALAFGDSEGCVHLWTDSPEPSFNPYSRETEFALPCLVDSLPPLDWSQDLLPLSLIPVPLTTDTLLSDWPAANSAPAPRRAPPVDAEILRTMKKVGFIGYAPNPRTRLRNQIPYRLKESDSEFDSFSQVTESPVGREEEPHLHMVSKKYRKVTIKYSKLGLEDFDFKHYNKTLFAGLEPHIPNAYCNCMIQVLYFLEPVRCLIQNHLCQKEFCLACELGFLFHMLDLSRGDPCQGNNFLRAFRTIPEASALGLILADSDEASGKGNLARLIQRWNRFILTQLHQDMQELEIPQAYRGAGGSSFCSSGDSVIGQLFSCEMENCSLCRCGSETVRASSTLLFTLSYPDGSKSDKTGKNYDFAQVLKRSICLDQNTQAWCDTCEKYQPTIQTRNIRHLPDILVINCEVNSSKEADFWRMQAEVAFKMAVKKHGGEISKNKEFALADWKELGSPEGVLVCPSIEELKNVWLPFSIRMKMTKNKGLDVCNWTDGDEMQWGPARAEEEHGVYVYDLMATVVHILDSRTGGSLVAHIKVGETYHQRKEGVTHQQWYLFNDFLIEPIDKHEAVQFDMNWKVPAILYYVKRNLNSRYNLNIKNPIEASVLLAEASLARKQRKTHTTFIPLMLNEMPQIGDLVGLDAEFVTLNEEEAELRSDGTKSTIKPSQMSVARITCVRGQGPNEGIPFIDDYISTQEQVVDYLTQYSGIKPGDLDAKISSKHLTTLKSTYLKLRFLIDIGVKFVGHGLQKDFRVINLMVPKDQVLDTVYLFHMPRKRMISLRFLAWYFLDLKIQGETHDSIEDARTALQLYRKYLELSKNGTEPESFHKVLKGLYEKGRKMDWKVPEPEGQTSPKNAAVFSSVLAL
inactive: bafetinib -0.052 | nilotinib -0.123 | [2] -0.02 | dasatinib 0.013 | [3] -0.09 | [8] -0.198 | citarinostat -0.127 | [11] 0.002

PEX5 isoform 4 (UniProt P50542)
inactive: dasatinib 0.139 | [4] 0.219 | [10] -0.078 | [5] 0.019 | [6] 0.002 | [8] 0.041 | entinostat 0 | [9] 0.163

POLR2M (UniProt Q6EEV4)
UniProt Q6EEV4, sequence (Q6EEV4 whole entry, looked up): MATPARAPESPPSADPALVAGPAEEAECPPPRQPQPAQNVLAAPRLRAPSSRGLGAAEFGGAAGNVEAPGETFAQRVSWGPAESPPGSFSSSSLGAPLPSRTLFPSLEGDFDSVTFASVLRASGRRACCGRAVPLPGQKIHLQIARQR
inactive: bafetinib -0.215 | nilotinib 0.107 | [2] -0.016 | dasatinib -0.003 | [3] -0.022 | [4] 0.135 | tipifarnib -0.095 | mubritinib 0.035 | [5] 0.027 | [6] -0.09 | [7] -0.065 | [8] -0.056 | entinostat -0.148 | citarinostat 0.029 | silmitasertib 0.03 | [9] -0.122 | [11] -0.009

PNPLA4 (UniProt P41247)
active: mubritinib 0.826
inactive: bafetinib -0.339 | nilotinib 0.128 | [2] -0.019 | dasatinib -0.165 | [3] -0.001 | [4] 0.156 | [10] 0.078 | tipifarnib -0.039 | [5] 0 | [6] -0.118 | [7] -0.357 | [8] 0.131 | entinostat -0.093 | citarinostat 0.602 | silmitasertib 0.012 | [11] -0.071

PMS2CL (UniProt Q68D20)
inactive: nilotinib -0.189 | [2] -0.154 | [3] 0.115 | [10] -0.128 | mubritinib -0.054 | [7] 0.185 | silmitasertib 0.095 | [9] 0.062

PTEN isoform 2 (UniProt P60484)
inactive: [1] 0.158 | [10] -0.087 | tipifarnib -0.212 | vorinostat 0.024 | citarinostat 0.089 | [11] 0.066

PPP2R5C isoform 2 (UniProt Q13362)
UniProt Q13362, sequence (Q13362 whole entry, looked up): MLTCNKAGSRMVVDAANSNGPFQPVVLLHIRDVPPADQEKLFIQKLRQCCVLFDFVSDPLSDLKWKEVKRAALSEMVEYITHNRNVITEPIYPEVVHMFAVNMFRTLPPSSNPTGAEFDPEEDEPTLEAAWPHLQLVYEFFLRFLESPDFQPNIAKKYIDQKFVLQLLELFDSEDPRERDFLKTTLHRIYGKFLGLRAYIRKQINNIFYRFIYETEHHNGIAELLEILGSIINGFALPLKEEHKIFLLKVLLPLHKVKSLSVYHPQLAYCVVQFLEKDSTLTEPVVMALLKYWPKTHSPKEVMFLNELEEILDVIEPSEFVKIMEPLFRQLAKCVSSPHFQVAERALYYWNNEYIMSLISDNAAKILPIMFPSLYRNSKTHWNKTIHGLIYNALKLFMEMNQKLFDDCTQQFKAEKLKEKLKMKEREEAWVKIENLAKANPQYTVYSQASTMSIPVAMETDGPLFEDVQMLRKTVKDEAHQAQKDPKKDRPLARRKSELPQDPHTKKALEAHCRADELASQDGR
inactive: bafetinib 0.046 | [10] 0.037 | mubritinib -0.057 | [7] -0.183 | citarinostat 0.069 | silmitasertib -0.064 | [11] 0.105

POGZ (UniProt Q7Z3K3)
active: [11] -0.483
inactive: [1] 0.174 | dasatinib -0.318 | [4] 0.072 | [10] 0.061 | tipifarnib -0.124 | [5] 0.009 | [6] 0.167 | [8] -0.028 | entinostat -0.031 | vorinostat -0.186 | citarinostat -0.206 | [9] -0.114

PHC3 isoform 7 (UniProt Q8NDX5)
UniProt Q8NDX5, sequence (Q8NDX5 whole entry, looked up): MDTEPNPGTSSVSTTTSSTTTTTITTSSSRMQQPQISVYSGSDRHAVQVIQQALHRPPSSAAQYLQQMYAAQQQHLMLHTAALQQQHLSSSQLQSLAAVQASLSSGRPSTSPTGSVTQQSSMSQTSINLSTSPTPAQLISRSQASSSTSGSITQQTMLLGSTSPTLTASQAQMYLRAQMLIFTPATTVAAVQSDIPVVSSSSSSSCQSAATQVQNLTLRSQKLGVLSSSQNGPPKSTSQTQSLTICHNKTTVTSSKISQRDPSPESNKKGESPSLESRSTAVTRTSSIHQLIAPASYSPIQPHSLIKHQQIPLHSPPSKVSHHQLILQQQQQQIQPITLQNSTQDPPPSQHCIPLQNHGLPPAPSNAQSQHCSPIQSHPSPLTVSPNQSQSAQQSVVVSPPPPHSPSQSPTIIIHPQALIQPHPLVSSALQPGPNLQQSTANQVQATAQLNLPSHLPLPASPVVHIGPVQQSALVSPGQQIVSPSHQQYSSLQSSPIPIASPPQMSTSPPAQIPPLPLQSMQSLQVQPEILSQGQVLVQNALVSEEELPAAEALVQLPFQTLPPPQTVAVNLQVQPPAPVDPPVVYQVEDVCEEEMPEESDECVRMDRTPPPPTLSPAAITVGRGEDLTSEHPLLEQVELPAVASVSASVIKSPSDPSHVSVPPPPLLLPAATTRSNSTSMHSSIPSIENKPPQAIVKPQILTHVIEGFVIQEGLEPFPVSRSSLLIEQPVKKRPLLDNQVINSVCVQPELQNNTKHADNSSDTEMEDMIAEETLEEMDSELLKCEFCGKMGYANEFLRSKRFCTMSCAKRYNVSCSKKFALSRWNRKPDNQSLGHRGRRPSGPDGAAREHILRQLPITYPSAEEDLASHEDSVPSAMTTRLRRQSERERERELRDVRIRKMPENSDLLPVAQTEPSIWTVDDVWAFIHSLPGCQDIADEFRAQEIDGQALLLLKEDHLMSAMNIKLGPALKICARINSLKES
inactive: bafetinib 0.222 | nilotinib -0.187 | [2] 0.01 | [3] 0 | [4] 0.018 | tipifarnib -0.016 | mubritinib 0.191 | [5] 0.158 | [7] -0.125 | entinostat 0.1 | citarinostat 0.172 | silmitasertib -0.018 | [11] -0.014
active: [9] 0.567
